Assay results taken from PubChem BioAssay (NCI).
Compounds without any hit were thinned out: in the full panel of roughly 83,000, 20% have a hit.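 Assay: single dose, 48 h. Readout: percent growth (0 = no net growth; negative = cell death). Active: <10.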 Unmarked numbers belong to inactive results. The source made the active and inactive calls.

Each compound was assayed on SK-MEL-2 melanoma (assay: NCI-60 one-dose screen, 48 h (100 = growth as untreated, 0 = no growth, -100 = all killed)). Details: 10 µM unless noted.
Description: Growth inhibition of the SK-MEL-2 human tumor cell line is measured as a screen for anti-cancer activity. Cells are grown in 96 well plates and exposed to the test compound for 48 hours. Compounds are tested at a single concentration, which is 10^-5 M for most compounds. The reported endpoint is percent growth (GI% or GIPRCNT), where numbers from 0 - 100% represent growth inhibition, and numbers from -100% - 0 represent cell death. For example, a value of 40 represents 60% growth inhibition. A value of 0 means no net growth occurred over the course of the experiment. A value of -40 indicates 40% of cells at the beginning of the experiment died by the end of the experiment. A value of -100 means all cells are dead at the end of the experiment.
NCI-60 Human Tumor Cell Lines Screen was performed using the standard one-dose NCI protocol, which is described in more detail at https://dtp.cancer.gov/discovery_development/nci-60/default.htm.
Compounds with GIPRCNT values below 10 were considered active. Activity score was based on GIPRCNT using the following formula: […]
Score is 0 for GIPRCNT values of 100 or above, 50 for GIPRCNT values of 0, and 100 for GIPRCNT values of -100.

SMILES | growth
CCCC(=O)NC(c1ccc(N(CC)CC)cc1)c1cc(C)c2cccnc2c1O (stereo not given) | 23%
CS(=O)(=O)c1ccc(-n2cc(/C=C/C(=O)c3ccc(NC(=O)CO[N+](=O)[O-])cc3)c(-c3ccc(Cl)cc3)n2)cc1 | 94.9%
Clc1ccc2oc3c(NCCCN4CCOCC4)c4ccccc4nc3c2c1 | 56.8%
Nc1nc(N)c2c(n1)NC(c1ccc(C(F)(F)F)cc1)CC(c1ccc(Nc3nc(NCCO)nc(Nc4ccc(Cl)cc4)n3)cc1)=N2 (stereo not given) | -80.3% (active)
OC1CCN(CCCOc2c3ccccc3nc3c2oc2ccccc23)CC1 | -62.4% (active)
O=C(c1ccc(O)cc1)C1[C@H](c2ccc(Cl)cc2)[C@@H](c2ccccc2)NC12C(=O)Nc1ccc(Cl)cc12 (stereo not given in full) | 57%
OC1CCN(CCCOc2c3ccc(Cl)cc3nc3c2oc2ccc(Cl)cc23)CC1 | 50.6%
CCCCCCNC(=O)Oc1ccc(/C(=C(/C)c2ccccc2)c2ccc(OCCN3CCCCCC3)cc2)cc1 | 95.9%
c1ccc2c(NCCCn3ccnc3)c3oc4ccccc4c3nc2c1 | -27.2% (active)
COc1cc(-c2nc3ccc(-c4nnc(SCC(=O)Nc5ccc(C(=O)/C=C/c6ccc(Cl)cc6)cc5)o4)cc3[nH]2)cc(OC)c1OC | 100%
O=C1Nc2ccc(Cl)cc2/C1=C/c1ccc(OCC(=O)c2ccc(Br)cc2)cc1 | 113%
COc1cc(-c2nc3ccc(-c4nnc(SCC(=O)Nc5ccc(C(C)=O)cc5)o4)cc3[nH]2)cc(OC)c1OC | 115%
Cc1ccc(-c2nc(C(Cl)Cl)nc3cc(-c4ccccc4)nn23)cc1 | 88.8%
CC(C)Sc1nc(Nc2ccc(S(N)(=O)=O)cc2)c(C#N)c(-c2ccc(F)cc2)n1 | 92.5%
Cn1c(SCC(=O)c2cccs2)nc2ccccc2c1=O | 98%
CS(=O)(=O)Nc1ccc(-c2nn(-c3ccc(S(C)(=O)=O)cc3)cc2/C=C/C(=O)c2ccc(NC(=O)CO[N+](=O)[O-])cc2)cc1 | 97.3%
COc1ccc(CNS(=O)(=O)/N=C2\NC(=O)NC2=C(Cl)Cl)cc1 | 29.1%
NC(=O)c1c(NC(=O)c2ccc(C3CCCCC3)cc2)sc2c1CCC(=O)C2 | 25.7%
COc1ccc(NC(=O)c2sc3nc(-c4cnccn4)cc(-c4cccs4)c3c2N)cc1 | 86.6%
CCC/C=C/C=C/C(=O)N[C@@H](Cc1cc(F)cc(F)c1)C(=O)N[C@@H]1C(=O)N2CCC[C@H]2C(=O)N2CCCC[C@H]2C(=O)N[C@@H](C)C(=O)N2C[C@H](C)C[C@H]2C(=O)O[C@H]1C | -12.9% (active)

SMILES | growth
CC(=O)Oc1ccccc1C(=O)Nc1cc(C(C)C)ccc1C | -22.9% (active)
CC(C)(C)Nc1nc2c(OCCc3ccccc3)cccn2c1-c1ccccc1Cl | -76.2% (active)
O=C(N/N=C/c1ccc[nH]1)c1[nH]c2ccc(Br)cc2c1-c1ccccc1 | 31.9%
NS(=O)(=O)c1ccc(Nc2nc(SCC(=O)c3ccc(Cl)cc3)nc3ccccc23)cc1 | 100%
CCOC(=O)c1c(NC(=O)c2cccc(C(F)(F)F)c2)sc2cc(O)ccc12 | 100%
COc1ccc(/C=N/NC(=O)c2[nH]c3ccc(Br)cc3c2-c2ccccc2)o1 | -13% (active)
COc1cc(/C=C/C(=O)c2cc(OC)c(OC)c(OC)c2)ccc1OCc1ccc(F)cc1 | 90%
COc1ccc(N/N=C/c2c(-c3ccc(S(C)(=O)=O)cc3)nc3ccccn23)cc1 | 53.8%
Clc1ccc2c(NCCCN3CCOCC3)c3oc4ccc(Cl)cc4c3nc2c1 | 122%
CCOC(=O)c1sc(N)c(C(=O)OCC)c1C | 75.2%
Cc1ccc(/C=C/c2nn3c(-c4ccco4)nnc3s2)cc1C | 128%
COc1ccc(/C=N/Nc2ccnc3cc(Cl)ccc23)cc1Cl | -88% (active)
CSCCC(C(=O)O)N1C(=O)/C(=C/c2ccc(O)c(O)c2)SC1=S (stereo not given) | 133%
N#Cc1c(-c2ccc(Cl)cc2)nc2c(-c3ccccc3)c(Nc3ccccc3)nn2c1N | 96%
CC(O)C(NC(=O)C1CCCN1C(=O)CNC(=O)C1CC(=O)NCC(=O)NC(Cc2c[nH]c3ccccc23)C(=O)NC(Cc2ccc(O)cc2)C(=O)NCC(=O)NC(CO)C(=O)NC(CCC(N)=O)C(=O)NC(Cc2c[nH]c3ccccc23)C(=O)N1)C(=O)NCC(=O)NC(CCC(N)=O)C(=O)NC(CCCNC(=N)N)C(=O)NC(CC(=O)O)C(=O)O (stereo not given) | 116%
CCCC(=O)NC(c1cccnc1)c1cc(C)c2cccnc2c1O (stereo not given) | 101%
N/C(=N\c1nc2c(Cl)cc(Cl)cc2s1)C(Cl)(Cl)Cl | 80.5%
CN1C(=O)N(c2ccccc2)C2N=C(N/N=C/c3ccccc3)SC21 (stereo not given) | -3.76% (active)
[Cl][Ru].c1ccc(-c2cc(-c3ccccn3)nc(-c3ccccn3)c2)cc1.c1ccc(-c2ccnc3c2ccc2c(-c4ccccc4)ccnc23)cc1 | -91.6% (active)
CCOc1ccc([C@H]2C(C(=O)c3ccc(Cl)cc3)C3(N[C@@H]2c2ccccc2)C(=O)Nc2ccc(Br)cc23)cc1 (stereo not given in full) | 56.6%
